Records with an inconclusive call do not appear. The source made the active and inactive calls. The calls were made as follows: active = hit-call score of the fitted dose curve at least 0.9, where 1 is the maximum; inconclusive = response in the unintended direction; inactive = score below 0.9.

Test [1] is described as follows: ATG_XTT_Cytotoxicity: Cytotoxicity Assessment in the Attagene TRANS-FACTORIAL HepG2 Assay (AID 2283584). The essentials:
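HepG2 human liver cells, transiently transfected with multiple GAL4-UAS reporter units, were dosed and read at 24 h by XTT as cell number. Loss of signal was fitted relative to DMSO negative control baseline.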

The nature of test [2]: TOX21_p53_BLA_p2_viability: Viability Assessment in the Tox21 HCT-116 p53 Agonism Beta-lactamase Assay, Phase 2 (AID 2283591).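 Also: compound exposure lasted 16 h at 37 °C; actives lower the ATP signal meaning cytotoxicity.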 The essentials:
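HCT-116 p53-bla cells (4000/well) rested 5 h at 37C, then received compounds in DMSO (217-fold dilution) for 16 h at 37C, 5% CO2. After the CCF4 read, CellTiter-Glo was added; ATP luminescence was read after 30 min at room temperature.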

The target of test [3] is Cellular tumor antigen p53 (Homo sapiens) (UniProt P04637). In words: TOX21_p53_BLA_p2_ratio: Tox21 HCT-116 p53 Agonism Beta-lactamase Assay, Ratio, Phase 2 (AID 2283592). A digest of the protocol: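 HCT116 cells carrying a p53-responsive beta-lactamase reporter were plated, incubated 5 h at 37C, then dosed with compounds in DMSO (217-fold dilution) for 16 h. CCF4-AM substrate was added for 2 h at room temperature; the 460/530 nm emission ratio gave gain-of-signal activity relative to DMSO.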

The nature of test [4]: TOX21_p53_BLA_p3_viability: Viability Assessment in the Tox21 HCT-116 p53 Agonism Beta-lactamase Assay, Phase 3 (AID 2283593).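 Also: cells exposed to compound for 16 h before reading.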 A digest of the protocol: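 HCT-116 cells (4000/well) rested 5 h at 37C, then got DMSO compounds by pin tool (217-fold dilution) for 16 h at 37C, 5% CO2. After the bla read, CellTiter-Glo was added and luminescence read at 30 min, room temperature.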

Test [5] deals with Cellular tumor antigen p53 (Homo sapiens) (UniProt P04637). In words: TOX21_p53_BLA_p3_ratio: Tox21 HCT-116 p53 Agonism Beta-lactamase Assay, Ratio, Phase 3 (AID 2283596). The essentials:
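HCT116 p53-bla cells (4000/well) given compound in DMSO (217-fold dilution) after 5 h, incubated 16 h at 37C. CCF4-AM substrate 2 h at room temperature; 460/530 nm emission ratio, gain fitted against DMSO.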

The target is the same in test [6]. Description: TOX21_p53_BLA_p5_ratio: Tox21 HCT-116 p53 Agonism Beta-lactamase Assay, Ratio, Phase 5 (AID 2283599). The essentials:
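HCT-116 cells carrying a p53-inducible beta-lactamase reporter were seeded at 4000 cells/well and dosed after 5 h with compound in DMSO (217-fold dilution). After 16 h at 37C, CCF4-AM substrate was added for 2 h, and the 460/530 nm emission ratio was scored as gain-of-signal versus DMSO.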

Test [7] is described as follows: TOX21_p53_BLA_p5_viability: Viability Assessment in the Tox21 HCT-116 p53 Agonism Beta-lactamase Assay, Phase 5 (AID 2283600). A digest of the protocol:
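Cells were plated at 4000/well, rested 5 h at 37C, then given compounds in DMSO (217-fold dilution) for 16 h at 37C, 5% CO2. Following the CCF4-AM beta-lactamase read, CellTiter-Glo was added and luminescence was read after 30 min at room temperature.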

In test [8] the target is Cellular tumor antigen p53 (Homo sapiens) (UniProt P04637). In words: TOX21_p53_BLA_p4_ratio: Tox21 HCT-116 p53 Agonism Beta-lactamase Assay, Ratio, Phase 4 (AID 2283601). The essentials: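 HCT116 cells carrying an inducible beta-lactamase reporter were plated at 4000 cells/well, rested 5 h, then exposed to compounds in DMSO (217-fold dilution) for 16 h at 37C. CCF4-AM substrate was loaded 2 h at room temperature; 460/530 nm emission ratio scored gain-of-signal versus DMSO.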

Test [9] can be described thus: TOX21_p53_BLA_p4_viability: Viability Assessment in the Tox21 HCT-116 p53 Agonism Beta-lactamase Assay, Phase 4 (AID 2283597).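 Also: hits lower the luminescence signal meaning cytotoxicity.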 The essentials: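 HCT116 p53-bla cells (4000/well) rested 5 h at 37C, then received compounds in DMSO (217-fold dilution) for 16 h at 37C, 5% CO2. CellTiter-Glo was added after the CCF4-AM read, and luminescence was read after 30 min at room temperature.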

Chain of Cellular tumor antigen p53 (Homo sapiens) (P04637 whole entry, looked up): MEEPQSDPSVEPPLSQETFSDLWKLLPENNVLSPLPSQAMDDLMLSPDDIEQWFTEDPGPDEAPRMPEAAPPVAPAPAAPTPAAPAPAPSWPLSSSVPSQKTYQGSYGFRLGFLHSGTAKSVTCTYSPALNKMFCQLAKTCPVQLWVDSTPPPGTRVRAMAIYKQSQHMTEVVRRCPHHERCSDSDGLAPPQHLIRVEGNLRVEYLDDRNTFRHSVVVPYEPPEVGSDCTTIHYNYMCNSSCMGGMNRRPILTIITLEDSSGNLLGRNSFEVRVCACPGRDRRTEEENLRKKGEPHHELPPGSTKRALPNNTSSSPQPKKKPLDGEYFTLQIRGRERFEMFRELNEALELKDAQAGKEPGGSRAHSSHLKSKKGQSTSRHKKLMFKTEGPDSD

In the case of `CC1(C)O[C@@H]2C[C@H]3[C@@H]4CCC5=CC(=O)C=C[C@]5(C)[C@@]4(F)[C@@H](O)C[C@]3(C)[C@]2(C(=O)CO)O1`, the result in test [1], in test [2], in test [3], in test [4], in test [5] and in test [6] was inactive. The molecule was called inactive in [7] and in [8].
`CC(=O)c1c(C)c([N+](=O)[O-])c(C(C)(C)C)c([N+](=O)[O-])c1C`: the result in [1], in test [2], in [3], in test [4], in test [9] and in test [6] was inactive. Further, the outcome in test [8] was inactive.
Consider `CC(C)CCOC(=O)c1ccccc1`, for which the molecule was classed as inactive in test [1], in test [2], in test [3], in [4], in test [6] and in [7]. The outcome in test [8] was inactive.
As to `CCOC(=O)COC(=O)c1cc(Oc2ccc(C(F)(F)F)cc2Cl)ccc1[N+](=O)[O-]`, the call in test [1], in test [2], in test [3], in [4], in test [9] and in test [7] was inactive.
In the case of `Nc1ccc(N)c2c1C(=O)c1ccccc1C2=O`, the molecule was called inactive in [1], in [2], in [4], in test [5], in [6] and in test [7]. The AC50 – broadly, the concentration at which the activity in the assay is half-maximal – in test [3] was 7.9 µM (active); in [8], 13 µM (active).
On to `CCOC(=O)[C@@H](C)Oc1ccc(Oc2nc3ccc(Cl)cc3o2)cc1`, for which the call in test [1], in test [2], in [3], in [5] and in test [6] was inactive.
As for `CCCOCCO`, the outcome in test [1], in test [2], in test [3], in test [4], in [9] and in [6] was inactive. In test [7], the outcome was inactive.
Consider `CCCCCCCCCCCC(=O)OC[C@@H](O)[C@H]1OC[C@H](O)[C@H]1O`, for which the call in test [1], in test [2], in [3], in test [4], in [6] and in test [7] was inactive. The outcome in test [8] was inactive.
`OCc1ccc(Cl)cc1Cl`: the molecule was classed as inactive in test [1], in [2], in [3], in [5], in test [9] and in [6]. Also, the result in test [8] was inactive.
For the molecule `C=CC(=O)OCCCC`, the result in [1], in test [2], in [3], in [4], in test [5] and in test [6] was inactive. Moreover, the result in [8] was inactive.
Turning to `CCC1(c2ccccc2)C(=O)NCNC1=O`, the molecule was called inactive in [1], in test [2], in test [3], in test [4], in test [5] and in test [7]. Further, in [8], the outcome was inactive.
On to `CCOCCOCCOCC`, for which the result in test [1], in test [2], in [3], in [4] and in [6] was inactive.
On to `CC(Oc1cc(Cl)ccc1Cl)C(=O)O` (configuration not stated), for which the result in [1], in test [2], in [3], in test [4] and in test [7] was inactive.
As to `COC(=O)c1ccc(C)cc1C1=NC(C)(C(C)C)C(=O)N1` (configuration not stated) (tested in a mixture with another compound), the call in test [1], in test [2], in test [3], in test [5], in test [9] and in [7] was inactive.
For `COc1ccc(CCC(C)=O)cc1`, the call in test [1], in test [2], in [3], in test [4], in test [5] and in test [6] was inactive. For the same molecule, in test [8], the outcome was inactive.
Regarding `c1ccc(CCc2ccccc2)cc1`, the call in test [1], in [2], in [3], in test [6], in test [7] and in test [8] was inactive.
For `C=COCCOCCOC=C`, the result in [1], in [2], in test [5], in [9] and in test [8] was inactive.
As for `O=c1c(O)c(-c2ccc(O)cc2)oc2cc(O)cc(O)c12`, the molecule was classed as inactive in test [1], in test [2], in [3], in test [5], in [6] and in [8].
Take `C=CCCC(=O)/C=C/C1C(C)=CCCC1(C)C` (configuration not stated): the molecule was called inactive in [1], in test [2], in [3], in test [9], in test [6] and in test [7]. Moreover, the outcome in test [8] was inactive.
As to `O=C(CS)OCCOC(=O)CS`, the call in [1], in test [2] and in [9] was inactive. In addition, the AC50 in test [5] is 39.3 µM (active); in [6], 58.3 µM (active); in test [8], 53.3 µM (active).
In the case of `C=CCOC(=O)CCCCCC`, the outcome in [1], in test [2], in [5] and in [8] was inactive.
Turning to `C=C(C)CNCC`, the result in test [1], in test [2], in test [5], in test [9], in [6] and in test [8] was inactive.
Regarding `C=C(CC(=O)O)C(=O)O`, the outcome in test [1], in [2], in test [4], in [5], in test [6] and in test [7] was inactive. The result in [8] was inactive.
As to `CCc1cc(Cc2cc(CC)cc(C(C)(C)C)c2O)c(O)c(C(C)(C)C)c1`, in [1], the molecule was classed as inactive. The concentration at half-maximal activity (AC50) in test [2] is 4.87 µM (active); in test [4] it was 16.1 µM (active); in test [5] it was 32.6 µM (active); in test [9], 5.48 µM (active); in test [6], 29.3 µM (active); in [8], 10.8 µM (active).
With `CSc1c(Cl)c(Cl)c(Cl)c(Cl)c1Cl`, the call in test [1], in [2], in test [5], in [6], in [7] and in test [8] was inactive. Further, in test [4], the AC50 was 45.9 µM (active).
Regarding `[Cl][Au]([Cl])[Cl]`, the molecule was called inactive in [1], in test [6] and in [7]. In addition, the AC50 in test [2] was 45.6 µM (active); in [4] it was 75.1 µM (active); in test [9] it was 70.7 µM (active); in test [8] it was 37.8 µM (active).

The values above are taken from PubChem BioAssay (EPA / NIEHS).
